From the supplement of paper PMC12024529

These compounds were tested on HEK293 WT BDD-FVIII-Gluc (assay: secreted FVIII-Gluc luciferase Z-score vs DMSO control; higher = more FVIII-Gluc secretion). Details: 5 µM.
Protocol: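 Natural plant-compound library (480 compounds, ST catalogue IDs) screened on HEK293 cells stably expressing WT BDD-FVIII-Gaussia luciferase fusion at 5 µM. Secreted Gluc activity in the medium is given as a Z-score relative to DMSO controls.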
For `O=C1OC(=O)C2C3CCC(O3)C12` (stereo not given), the “secreted FVIII-Gluc luciferase Z-score” value was -0.862. In the case of `Cc1cc2c(C(C)C)c(O)c(O)c3c2c(c1-c1c(C)cc2c(C(C)C)c(O)c(O)c4c2c1OC4N)OC3N` (stereo not given), the “secreted FVIII-Gluc luciferase Z-score” value is reported as -0.0294. For `CC(=O)Oc1c(C)c(C)c2c(c1C)CCC(C)(CCCC(C)CCCC(C)CCCC(C)C)O2` (stereo not given), the “secreted FVIII-Gluc luciferase Z-score” value was 0.728. `C=CCc1ccc(O)c(OC)c1` was tested, and the “secreted FVIII-Gluc luciferase Z-score” value was -0.898. `O=c1cnn(C2OC(CO)C(O)C2O)c(=O)[nH]1` (stereo not given) was tested, and the “secreted FVIII-Gluc luciferase Z-score” value was -2.33. For `COc1ccc2c(=O)c(-c3ccccc3)coc2c1`, the “secreted FVIII-Gluc luciferase Z-score” value was 1.15. `C[C@H]1O[C@@H](O[C@H]2[C@@H](O)C[C@H](O[C@H]3[C@@H](O)C[C@H](O[C@H]4CC[C@@]5(C)[C@H](CC[C@@H]6[C@@H]5C[C@@H](O)[C@]5(C)[C@@H](C7=CC(=O)OC7)CC[C@]65O)C4)O[C@@H]3C)O[C@@H]2C)C[C@H](O)[C@@H]1O` was tested, and the “secreted FVIII-Gluc luciferase Z-score” value was -4.67. For `CC(=O)OC1CCC2(C)C(CCC3(C)C2C(=O)C=C2C4CC(C)(C(=O)OCCN5CCCCC5)CCC4(C)CCC23C)C1(C)C` (stereo not given), the “secreted FVIII-Gluc luciferase Z-score” value was 0.64. With `COc1ccc(-c2oc3ccccc3c(=O)c2O)cc1` the “secreted FVIII-Gluc luciferase Z-score” value was -1.09. In the case of `CC(=O)Oc1cc(OC(C)=O)c2c(=O)cc(-c3ccc(OC(C)=O)c(OC(C)=O)c3)oc2c1`, the “secreted FVIII-Gluc luciferase Z-score” value is reported as 0.33. With `Cc1cc(O)c2c(c1)C(=O)c1cc(O)cc(O)c1C2=O` the “secreted FVIII-Gluc luciferase Z-score” value was -0.0482. `NCC1OC(OC2C(CO)OC(OC3C(O)C(N)CC(N)C3OC3OC(CO)C(O)CC3N)C2O)C(N)C(O)C1OC1OC(CO)C(O)C(O)C1O` (stereo not given) was tested, and the “secreted FVIII-Gluc luciferase Z-score” value was 1.54. With `O=C(O)C(=O)Cc1ccccc1` the “secreted FVIII-Gluc luciferase Z-score” value was 0.46. For `COc1cc(-c2cc(=O)c3ccccc3o2)ccc1O`, the “secreted FVIII-Gluc luciferase Z-score” value was 1.57. For `CC1=C(C/C=C(\C)CCCC(C)CCCC(C)CCCC(C)C)C(=O)c2ccccc2C1=O` (stereo not given), the “secreted FVIII-Gluc luciferase Z-score” value was 0.33.
